Pf Dd2 inh – Plasmodium falciparum Dd2 growth inhibition; P. falciparum Dd2 growth, SYBR Green, 72 h; Potency, µM (series often up to 28.9 µM), for the others: at the highest dose activity, negative = inhibition, actives largely listed as inhibitors; 120,000 tested, 4.3% active; active means well fitted inhibition curve with a large enough effect;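 further: plate controls were DMSO vehicle for no effect and reference drug for full effect; nearly all actives have a fitted effect of over 65% in size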
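Infected erythrocytes (Dd2, 0.3% parasitemia, 2.5% hematocrit final) are added to compound in RPMI-1640/Albumax II medium, grown 72 h at 37C in low oxygen, then lysed with saponin/Triton-X containing SYBR Green and read by fluorescence.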
* hit, by the source's call; i = inactive; [ ] = remark or other dose. This excerpt belongs to a sample that is enriched for hits. Potency means the concentration at half of the fitted maximal effect.

SMILES	Pf Dd2 inh
C#C[C@H]1CN2CC[C@H]1C[C@@H]2CNCc1ccc(N(C)C)cc1	i
O=C1NC2(CCN(Cc3ccncc3)C2)Oc2ccccc21 (stereo not given)	13.6%[44.1 µM]
O=C(NCc1nnc2cc(-c3nc(C4CC4)no3)ccn12)c1cccc(Cl)c1	i
CN1C[C@H](C(=O)Nc2nccs2)C[C@H]1c1cccc(C(F)(F)F)c1	2.82µM*
COc1cccc(C(=O)N2CCC(n3cc(-c4nc(-c5ccccc5)no4)nn3)CC2)c1	-6.9%
CNC(=O)N1CCC(Cc2ncc(C)n2CCOC)C1 (stereo not given)	1.5%
Cc1cccc(N2CCN(C(=O)c3cc4c(=O)n(C)c5ccccc5c4s3)CC2C)c1 (stereo not given)	4.8%
COCCn1cnnc1CCNc1cc(C2CC(O)C2)nc(N)n1 (stereo not given)	-6.9%
COc1ccc(Cl)cc1NC(=O)c1c(NCc2cccnc2)sc2c1CCC(C)C2 (stereo not given)	8.91µM*
COc1ccc2[nH]c3c(c2c1)CCNC31CCN(C(=O)c2ocnc2C)CC1	-17.5%
CCOc1ccc(-c2nnc(SCC(=O)NC(C)CC)nc2-c2ccc(OCC)c(OC)c2)cc1OC (stereo not given)	i
CCCCS(=O)(=O)Nc1ccc([C@H]2OCC(=O)N(Cc3ccc(OC)cc3)[C@@H]2CO)cc1	-21.9%
COc1ccccc1-c1ccc2ncn(Cc3ccccc3)c(=O)c2n1	-25.5%[44.1 µM]
O=C(Cc1cccc(C(F)(F)F)c1)N1CCCc2ncc(C(=O)N3CCCC[C@@H]3Cc3ccccc3)cc21	11.2µM*
Cc1ccc(N2CC(c3noc(-c4ccsc4)n3)CC2=O)cc1 (stereo not given)	-2.7%
O=C(O)CCC(=O)NC[C@H]1Cn2c(-c3ccc(F)cc3)cnc2CO1	3.3%[44.1 µM]
CC(C)c1ccc(NC(=O)c2ccc(F)c(S(=O)(=O)N3CCCCCC3)c2)cc1	21.2%
O=C(C1CC(=O)N(C2CCCCC2)C1)N1CCC2(CC1)NCCc1c2[nH]c2ccccc12 (stereo not given)	i
O=C(NCCc1ccncc1)C1CN(C(=O)COc2ccccc2)CC12CCOCC2 (stereo not given)	-8.7%
Cn1cc(CN2CCN(c3cnccn3)CC2)c(-c2ccc(C3CCCCC3)cc2)n1	10µM*
Cc1ccc(-c2nnc(SCC(=O)NC3CCCC3)nc2-c2ccc(C)cc2)cc1	5.01µM*
O=C(Nc1ccccc1)C1CCN(C(=O)N2CC3CC(C2)[C@H]2CCCC(=O)N2C3)CC1 (stereo not given in full)	-5.2%
CCCN1CCN(CCCNC(=O)c2cc3c(s2)-c2c(C)cccc2OC3)CC1	i
CN(C)c1nc2c(c(=O)[nH]1)CCN(Cc1ccccc1F)CC2	i[5.79 µM]
O=C1CCN(S(=O)(=O)c2ccccc2)CCCN(C(=O)c2ccccn2)CCN1	5.5%
SMILES	Pf Dd2 inh
CN(C)CCCC(=O)NC[C@@H]1CC[C@H]2C[C@@H]1C2(C)C	10µM*
COc1ccc(-c2ccc3ncc(Nc4cccc(F)c4)n3n2)cn1	i
CO[C@H]1C(=O)N(C(C)C)[C@H]1C1CCN(C(=O)c2cccc(C#N)c2)CC1	13.4%
Cc1c(F)cccc1NC(=O)N1CCCC(c2noc(COc3ccccc3)n2)C1 (stereo not given)	-86.4%
Cc1cnccc1CN(C)Cc1cc2n(n1)CCCNC2	1.4%
O=S(=O)(c1ccc(F)cc1)N1CC(c2nnc(-c3ccncc3)o2)C2(CCOCC2)C1 (stereo not given)	3.8%
Clc1ccccc1C1Cn2cnc(-c3nc(-c4ccccn4)no3)c2CO1 (stereo not given)	6.31µM*
COCCO[C@H]1C(=O)N(C2CCN(C(=O)c3cnn(C)c3)CC2)[C@H]1c1ccncc1	-14.6%
CN1C(=O)C2(c3ccccc31)N(c1ccc(F)c(Cl)c1)C(=O)CS2(=O)=O (stereo not given)	-14.5%
CC(C)(C)c1ccnc(N[C@H]2CO[C@H]3[C@@H]2OC[C@@H]3NC(=O)c2ccco2)n1	i
CC(C)(C)CC(=O)NC1CCN(c2cnn(Cc3ccccc3)c(=O)c2)CC1	i
CCOc1cc(C(=O)N2CCC[C@H]2c2nc(-c3ccc(C)cc3)no2)cc(OCC)c1OCC	i
CNc1nc(C(=O)N2C[C@@H](C(=O)O)[C@H](c3ccc4c(c3)OCO4)C2)cs1	34.4%
CCOc1ccc(C(=O)Nc2ccc3nc(Nc4cccc(C(F)(F)F)c4)cc(C)c3c2)cc1OCC	3.16µM*
O=c1c2ccccc2n(Cc2c(F)cccc2Cl)c(=O)n1Cc1ccccc1	-1.7%
Cc1cccc(N2C(=O)CSC23C(=O)N(Cc2cccc(C(F)(F)F)c2)c2ccccc23)c1 (stereo not given)	10µM*
O=C(C1CCOCC1)N1CCCC(CCc2ccccc2C(F)(F)F)C1 (stereo not given)	-10.5%
CC(=O)NC1(C)CN(c2cccc(C(F)(F)F)c2)C1	-3.8%[44.1 µM]
CC(C)=CCC1(CO)CCCN(C(=O)CCN2CCCCCC2=O)C1 (stereo not given)	-10.3%
O=C(NCc1ccncc1)c1nc(-c2cccnc2)c2cnccn12	-0.7%
O=C(CN1CCCc2nc(C3CC3)ncc2C1=O)NCCc1c[nH]c2ccccc12	10µM*
COc1cccc(C(=O)N2CCC3(CCCCO3)CC2)c1	-19.1%
COc1cc2c(cc1OC)C(CNC(=O)Cc1ccccc1)N(C(=O)NC(C)C)CC2 (stereo not given)	i
O=C(Nc1ccc(F)cc1F)C1CCCN1S(=O)(=O)c1cccc2nsnc12 (stereo not given)	12.0%
Cc1cc(C)c(CNC(=O)c2nc(-c3cccc(O)c3)cc3c2ccn3C)c(=O)[nH]1	-25.2%[44.1 µM]
SMILES	Pf Dd2 inh
O=S(=O)(NC[C@H]1O[C@@H](CO)[C@@H](O)[C@H]1N1CCN(c2ccccn2)CC1)c1ccc(Cl)cc1	i
CC(C)c1ccc(NC(=O)CSC2=Nc3ccccc3C3=NC(CCC(=O)NCc4ccc(F)cc4)C(=O)N23)cc1 (stereo not given)	-11.4%
COc1cc(/C=C(\C#N)c2nc3ccccc3[nH]2)ccc1OCc1ccc(F)cc1	1µM*
O=C(Nc1ccc(F)c(F)c1)C1CCCN(S(=O)(=O)c2cccc3nonc23)C1 (stereo not given)	31.4%
O=C([C@@H]1Cc2nc[nH]c2CN1Cc1ccc(Cl)cc1)N1CCOCC1	i
CC(=O)N1CCCc2ccc(NS(=O)(=O)c3ccc(C)c(C)c3)cc21	16.7%
CCc1cccc(-n2nnnc2N2CCN(C(=O)NCc3ccccc3)CC2)c1	-4.6%
O=C(NCc1nnc2cc(-c3nc(C4CC4)no3)ccn12)c1ccccc1Cl	-5.3%
CCN1c2cc(C(=O)Nc3ccc(OC)c(OC)c3)ccc2C(=O)N2CCCCCC21 (stereo not given)	i
O=C1N[C@@H]2CCN(C(=O)c3cccs3)[C@@H]2C(=O)N1c1ccc(Oc2ccccc2)cc1	i
COc1ccc(-c2ccccc2)cc1N1C(=O)[C@@H]2C[C@H]1CN2C(=O)[C@H]1CCCN1	-18.0%
CC(C)C(=O)N1CCC(O)(c2csc(CN3CCN(C)CC3)n2)CC1	12.5%[44.1 µM]
COC[C@@H]1CN(C(=O)CCc2ccccc2)C[C@H]1C(N)=O	-7.0%
COc1ccc(C2CC(=O)Nc3c2c(C)nn3-c2nc(C)cc(C)n2)c(OC)c1OC (stereo not given)	-52.6%[0.594 µM]
CN(Cc1cccnc1)C(=O)CC1CCCN(c2cnn(C)c(=O)c2)C1 (stereo not given)	9.5%
Cc1noc(C)c1CCC(=O)N1CCN(Cc2ccccc2)CC(O)C1 (stereo not given)	-1.9%
COc1cccc(NC(=O)c2ccc(-c3nnc4ccc(NC(=O)C5CCC5)cn34)cc2)c1	0.282µM*
CCC(=O)N1CCCC(c2nc(-c3ccccc3)no2)CCNC(=O)CC1 (stereo not given)	30.8%
CC1CCCCN1CCCNC(=O)c1ccc2c(c1)sc1nc(-c3ccc(F)cc3)cn12 (stereo not given)	1.41µM*
Cc1ccc(C)c(S(=O)(=O)c2cn(C)c3cc(N4CCCCC4C)c(F)cc3c2=O)c1 (stereo not given)	11.2µM*
Cc1ccc2nc(-c3ccc(O)cc3)c(Nc3ccc4c(c3)OCCO4)n2c1	-4.6%
